“And” between values parts separate entries of the source, which are not always exact repeats. Equal entries are not always repeated.
Assays:
Assay type in all cases: functional
[1] = tested on: Plasmodium falciparum; test: GSK_TCMDC: Inhibition of Plasmodium falciparum 3D7 in whole red blood cells, using parasite LDH activity as an index of growth. Test compounds present at 2uM
[2] = tested on: Plasmodium falciparum; test: GSK_TCMDC: Inhibition of Plasmodium falciparum Dd2 in whole red blood cells, using parasite LDH activity as an index of growth. Test compounds present at 2uM
[3] = tested on: HepG2; test: GSK_TCMDC: Percent inhibition of human HepG2 cell line. Test compounds present at 10uM.

| SMILES | Inhibition [1] | Inhibition [2] | Inhibition [3] |
| --- | --- | --- | --- |
| CC(C)c1ccc(NC(S)=NN=Cc2ccccn2)cc1 | 100% | 98% | 47% |
| COc1ccc(C=NNc2ccnc3cc(F)c(C)cc23)c2ccccc12 | 100% | 85% | 0% |
| COc1ccc2ncc(F)c(CCN3CC(O)C(CNCc4ccc5c(c4)OCCO5)C3)c2n1.Cl (stereo not drawn) | 94% | 35% | 18% |
| CC(C)N1CCN(c2ccc(OCCCN3CCN(c4cccc(Cl)c4Cl)CC3)c(C(F)(F)F)c2)CC1 | 94% | 37% | 79% |
| Cn1c(Sc2ncnc3sccc23)nc2ccccc21 | 100% | 100% | 0% |
| Cc1cccc2nc(-c3cccc(-c4cccc(CN5CCN(c6ccncc6)CC5)c4)c3)[nH]c12.O=C(O)C(F)(F)F | 100% | 96% | 47% |
| c1ccc(-c2[nH]c3ccccc3c2CN2CCC(N3CCCCC3)CC2)nc1 | 100% | 82% | 13% |
| COc1ccc(Nc2nccc(NCCNC(=O)Nc3cc(C)ccc3C)n2)cc1 | 85% | 0% | 10% |
| COc1cc(NC(=O)CCCCCCCCN2CCN(C)CC2)c2ncccc2c1 | 82% | 36% | 8% |
| Cc1cccc2nc(-c3ccc(-c4ccc(CNCCN5CCNCC5)cc4)s3)[nH]c12.O=C(O)C(F)(F)F | 88% | 0% | 30% |
| O=C(NCCCN(Cc1ccc(F)cc1)c1ccccn1)C(c1cc2ccccc2o1)N1CCN(C(c2ccccc2)c2ccccc2)CC1 (stereo not drawn) | 97% | 53% | 14% |
| Cc1cc(=O)c(-c2ccc(Oc3cccc(C(F)(F)F)c3)cc2)c(C)[nH]1 | 97% and 96% | 97% and 95% | 8% and 14% |
| CCOC(=O)c1ccc2[nH]c(-c3ccc(C(=O)NC4CCN(Cc5ccccc5)CC4)s3)nc2c1 | 100% | 95% | 32% |
| COc1cc(-c2cc3cc(Cl)c(Cl)cc3[nH]2)ccc1C(=O)NCCC1CCCN1C.O=C(O)C(F)(F)F (stereo not drawn) | 91% | 41% | 20% |
| CCNS(=O)(=O)c1ccc(Oc2ccc([N+](=O)[O-])cc2)cc1 | 94% | 85% | 1% |
| CCCCCCOc1ccccc1C(=O)NCCOc1ccc(Cl)cc1 | 84% | 37% | 16% |
| Cc1ccc(NC(=O)c2ccc(Cl)c(Cl)c2)cc1-c1ccc(C(=O)Nc2ccncc2)cc1 | 99% | 79% | 39% |
| CC(C)NCc1ccc(-c2cccc(-c3nc4cc(C(F)(F)F)ccc4[nH]3)c2)cc1.O=C(O)C(F)(F)F | 100% | 100% | 21% |
| CCC(CC)N1C(=O)C(c2ccccc2)(c2ccccc2)N=C1N.O=CO | 96% | 61% | 14% |
| Cc1cccc2nc(-c3cccc(-c4ccc(NC(=O)Nc5cccc(C#N)c5)cc4)c3)[nH]c12 | 100% | 91% | 50% |
| O=C(N[C@@H](CC1CCCCC1)C(=O)NCCN1CCCC1)c1ccc(O)c(-c2cccc(C(F)(F)F)c2)c1 | 99% | 55% | 0% |

| SMILES | Inhibition [1] | Inhibition [2] | Inhibition [3] |
| --- | --- | --- | --- |
| Cc1cc2c(cc1C(F)(F)F)N(C(=O)Nc1cc(C(=O)NC3CCN(Cc4ccccc4)C3)cc(C(F)(F)F)c1)CC2.Cl (stereo not drawn) | 100% | 97% | 22% |
| CC(C)CCN1CCCN(Cc2cccc(NC(=O)c3ccc(-c4ccccc4)cc3)c2)CC1.O=C(O)C(F)(F)F | 92% | 21% | 27% |
| Cc1ccc(CN2CCN(Cc3cccc(NC(=O)c4cccs4)c3)CC2)cc1C.O=C(O)C(F)(F)F | 96% | 68% | 41% |
| Cc1nnsc1C(=O)Nc1cccc(-c2ccc(-c3nc4cc(F)ccc4[nH]3)cc2)c1 | 100% | 89% | 51% |
| c1cncc(NCc2ccc(-c3cc4ccncc4cc3OC3CCNCC3)s2)c1 | 100% | 19% | 4% |
| COc1ccccc1Oc1c(N(C)S(=O)(=O)c2ccc(C(C)C)cc2)nc(C(F)(F)F)nc1N(C)S(=O)(=O)c1ccc(C(C)C)cc1 | 94% | 98% | 4% |
| O=C(NC(Nc1ccc([N+](=O)[O-])cc1)C(Cl)(Cl)Cl)c1ccc(Cl)cc1 (stereo not drawn) | 98% | 94% | 21% |
| CCCCN1C(=O)C2CC(=O)CC(C3CCCCC3)C2C1=O (stereo not drawn) | 97% | 1% | 0% |
| Br.N=C(N)Nc1nc(-c2cc(NC(=O)C(F)(F)F)cc([N+](=O)[O-])c2)cs1 | 98% | 51% | 7% |
| CCCCOC(=O)C1=C(C)NC2=C(C(=O)CCC2)C1c1ccc(OC)c(Br)c1 (stereo not drawn) | 93% | 87% | 5% |
| Cc1[nH]c(C)c(-c2ccc(-c3ccccc3C(F)(F)F)nc2)c(=O)c1Br | 97% | 96% | 0% |
| CCc1ccc(C2CCN(CCCCNC(=O)c3ccc(-c4ccc(C(F)(F)F)cc4)cc3)CC2)c(OCCO)c1.Cl | 100% | 69% | 82% |
| COc1cncc(/C=C/c2cncc(C(=O)NCCc3ccc(Cl)cc3Cl)c2)c1 | 99% | 49% | 0% |
| COc1ccc(-c2cccc(NC(=O)c3cccc(C#N)c3)c2)cc1CN1CCNCC1.O=C(O)C(F)(F)F | 100% | 15% | 27% |
| COc1ccc(N2CCc3c(-c4cccc5cnccc45)cc(C)nc32)c(C)c1 | 96% | 0% | 20% |
| O=C(Nc1ccc(OC2CCN(Cc3ccccc3)C2)c(Cl)c1)c1ccco1.O=C(O)C(F)(F)F (stereo not drawn) | 95% | 94% | 13% |
| COc1cc(NC(=O)c2sc(-c3ccc(Cl)cc3)cc2NC(=O)CN2CC[C@@H](O)C2)ccc1OCCN1CCCC1 | 90% | 79% | 56% |
| COc1ccc(Nc2nccc(NCC(O)c3ccc(C(F)(F)F)cc3)n2)cc1 (stereo not drawn) | 98% | 54% | 6% |
| Cc1cccc2nc(-c3cccc(-c4cccc(NC(=O)c5csnn5)c4)c3)[nH]c12 | 98% | 49% | 10% |
| O=C(/C=C/c1ccc(Cl)c(Cl)c1)NCCCCCN1CCC(NC(=O)c2ccc3ccccc3c2)CC1 | 87% | 20% | 8% |
| COc1ccccc1Nc1nc(C)cc(NCc2ccc(-c3c(C)noc3C)cc2)n1 | 98% | 13% | 12% |

| SMILES | Inhibition [1] | Inhibition [2] | Inhibition [3] |
| --- | --- | --- | --- |
| COc1ccc(NC(=O)c2ccc(-c3nc(-c4ccc(Cl)cc4)cs3)cc2)cc1N1CCN(C)CC1 | 91% | 34% | 30% |
| COc1ccc(-c2cccc(NC(=O)c3cccc(C#N)c3)c2)cc1CN(C)CCN(C)C.O=C(O)C(F)(F)F | 99% | 21% | 0% |
| COc1cc(OC)c2c(C)cc(NCCCn3ccnc3)nc2c1 | 100% | 22% | 6% |
| c1ccc(CNc2nc(NCCN3CCCCC3)nc3ccccc23)cc1 | 87% | 8% | 19% |
| C[C@@H](C(=O)N1CCOCC1)N1CC[C@H](NS(=O)(=O)c2ccc3ccnc(N)c3c2)C1=O.O=CO | 84% | 61% | 0% |
| Cc1ccc(-n2ncc(C(=O)Nc3cc(Cl)cc(Cl)c3)c2C2CCNCC2)cc1C.Cl | 100% | 77% | 65% |
| CN(C)CCN(Cc1ccc(-c2ccc(CNCCc3ccccc3)cc2)nc1)C(=O)CCC1CCCC1.O=C(O)C(F)(F)F | 96% | 89% | 98% |
| CN=C(NC)c1cccc(NC(=O)C=Cc2ccc(C=CC(=O)Nc3cccc(C(=NC)NC)c3)cc2)c1.Cl | 98% | 99% | 21% |
| O=C(Nc1ccc(-c2ccccc2)cc1)Nc1cccc(Cn2nc(Cl)c(N3CCCNCC3)cc2=O)c1.O=C(O)C(F)(F)F | 100% | 37% | 13% |
| Fc1ccc2[nH]c(-c3ccc(-c4ccc(CN5CCN(CCN6CCOCC6)CC5)cc4)s3)nc2c1.O=C(O)C(F)(F)F | 99% | 98% | 39% |
| CCCCCCCN1CCC(NC(=O)Nc2ccnc3ccc(OC)cc23)C(CO)C1.O=C(O)C(=O)O (stereo not drawn) | 94% | 69% | 23% |
| N#Cc1cccc(Nc2ncc3c(-c4cccc(NC(=O)Cc5cccc(Cl)c5)c4)c[nH]c3n2)c1.O=C(O)C(F)(F)F | 100% | 95% | 0% |
| O=C(Nc1ccc(C(F)(F)F)cc1)c1ccc(S(=O)(=O)NCC2CCCN(CC3CCCCC3)C2)cc1.O=C(O)C(F)(F)F (stereo not drawn) | 93% | 0% | 44% |
| Cc1cc(CN2CCC(N3CC(c4ccccc4)(c4ccccc4)OC3=O)C2)ccc1O (stereo not drawn) | 96% | 68% | 0% |
| COc1ccc2nccc([C@@H](O)CN3CCC(NCc4ccc5cccc(O)c5n4)CC3)c2c1.O=C(O)C(=O)O | 93% | 40% | 10% |
| O=C(Nc1cc(F)c(F)c(-c2cccnc2)c1)N1CCc2cc(Cl)c(Cl)cc21 | 94% | 9% | 0% |
| COc1ccc(CCN2CCC(CN(C)Cc3cnn(-c4ccccc4)c3)CC2)cc1 | 90% | 5% | 25% |
| COc1cc(Cl)c(C)cc1N(Cc1ccccc1-c1ccccc1)S(=O)(=O)c1ccc(C(F)(F)F)cc1 | 90% | 62% | 23% |
| O=c1c(Br)c(C(F)(F)F)[nH]c2ccc(Oc3ccccc3)cc12 | 91% | 17% | 6% |
